Here are results for nine compounds from ChEMBL document CHEMBL3988442, “University of Dundee, Small-Polar-MMV Screening Library” (2021).

For part of these data: Results with a measured potency or affinity are listed apart.

What all share (parameters): scale not given: direction of the effect not stated beside the values
For assay [1], the target named is Protein translocase subunit SecA (Escherichia coli (strain K12)) (UniProt P10408). As to the kind of experiment: Assay to Identify E. coli SecA ATPase Inhibitors. It is filed as functional. The following applies: 30 µM.
Chain of Protein translocase subunit SecA (Escherichia coli (strain K12)) (P10408 whole entry): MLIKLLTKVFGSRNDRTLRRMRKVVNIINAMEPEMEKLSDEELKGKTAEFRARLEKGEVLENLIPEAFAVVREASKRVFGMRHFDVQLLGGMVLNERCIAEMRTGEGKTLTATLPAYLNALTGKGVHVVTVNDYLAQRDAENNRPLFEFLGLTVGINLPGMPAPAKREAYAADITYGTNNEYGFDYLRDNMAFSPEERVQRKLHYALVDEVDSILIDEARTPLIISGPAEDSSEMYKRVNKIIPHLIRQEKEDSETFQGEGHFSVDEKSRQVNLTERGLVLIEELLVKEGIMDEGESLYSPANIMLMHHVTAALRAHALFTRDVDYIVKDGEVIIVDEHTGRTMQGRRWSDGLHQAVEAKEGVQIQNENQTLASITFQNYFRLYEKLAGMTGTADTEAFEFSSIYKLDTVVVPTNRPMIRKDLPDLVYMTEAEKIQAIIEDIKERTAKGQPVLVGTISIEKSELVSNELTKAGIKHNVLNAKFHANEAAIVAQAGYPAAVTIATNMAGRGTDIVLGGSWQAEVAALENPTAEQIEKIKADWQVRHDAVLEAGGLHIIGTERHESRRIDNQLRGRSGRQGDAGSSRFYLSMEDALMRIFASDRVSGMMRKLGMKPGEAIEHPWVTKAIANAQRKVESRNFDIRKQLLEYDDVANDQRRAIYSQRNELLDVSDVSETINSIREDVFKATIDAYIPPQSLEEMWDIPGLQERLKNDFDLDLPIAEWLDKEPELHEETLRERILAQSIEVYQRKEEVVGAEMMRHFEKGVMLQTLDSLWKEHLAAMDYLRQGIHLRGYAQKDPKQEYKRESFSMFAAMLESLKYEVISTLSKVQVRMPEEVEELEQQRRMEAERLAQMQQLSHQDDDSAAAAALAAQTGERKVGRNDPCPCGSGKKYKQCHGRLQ
In assay [2] the target is T1, Ubiquitin-activating enzyme e1, putative (Leishmania donovani (strain BPK282A1)) (UniProt E9BSI1).
T1 sequence (whole entry): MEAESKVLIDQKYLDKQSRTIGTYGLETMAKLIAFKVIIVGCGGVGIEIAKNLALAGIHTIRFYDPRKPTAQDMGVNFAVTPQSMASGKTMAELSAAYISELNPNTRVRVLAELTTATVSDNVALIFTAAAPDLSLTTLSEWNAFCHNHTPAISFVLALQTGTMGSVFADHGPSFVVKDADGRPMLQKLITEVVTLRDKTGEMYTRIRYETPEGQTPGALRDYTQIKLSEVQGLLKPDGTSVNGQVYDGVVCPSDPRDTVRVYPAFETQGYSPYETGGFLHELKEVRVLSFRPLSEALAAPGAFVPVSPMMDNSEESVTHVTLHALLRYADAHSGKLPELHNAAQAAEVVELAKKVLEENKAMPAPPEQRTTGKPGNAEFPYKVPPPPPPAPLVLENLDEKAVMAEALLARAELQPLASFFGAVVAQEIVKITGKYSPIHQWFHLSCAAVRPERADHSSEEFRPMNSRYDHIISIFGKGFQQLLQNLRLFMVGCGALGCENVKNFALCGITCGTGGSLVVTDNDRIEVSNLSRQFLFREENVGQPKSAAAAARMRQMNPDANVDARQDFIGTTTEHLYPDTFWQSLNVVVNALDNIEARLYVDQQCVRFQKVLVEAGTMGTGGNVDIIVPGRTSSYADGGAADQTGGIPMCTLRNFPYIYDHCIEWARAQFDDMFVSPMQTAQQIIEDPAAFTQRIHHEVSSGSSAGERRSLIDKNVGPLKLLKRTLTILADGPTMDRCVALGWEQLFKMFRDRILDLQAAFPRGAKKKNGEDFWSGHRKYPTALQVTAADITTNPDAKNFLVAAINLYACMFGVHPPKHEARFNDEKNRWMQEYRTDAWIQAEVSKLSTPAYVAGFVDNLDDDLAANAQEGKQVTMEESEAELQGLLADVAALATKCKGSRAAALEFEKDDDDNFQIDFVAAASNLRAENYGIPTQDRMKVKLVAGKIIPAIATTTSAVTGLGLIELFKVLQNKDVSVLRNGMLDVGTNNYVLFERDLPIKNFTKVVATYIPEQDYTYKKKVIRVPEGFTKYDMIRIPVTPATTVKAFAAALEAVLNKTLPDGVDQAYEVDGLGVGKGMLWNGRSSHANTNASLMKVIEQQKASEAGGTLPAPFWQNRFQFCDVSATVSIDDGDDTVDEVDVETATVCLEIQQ
In words: Leishmania donovani Ubiquitin Activating Enzyme (LdE1). It is filed as functional. The following applies: 30 µM.

Assay [3] addresses AMP-activated protein kinase, AMPK (Homo sapiens) (UniProt P54646+O43741+P54619+Q9UGJ0+Q9Y478+Q13131+Q9UGI9). As to the kind of experiment: AMP-dependent Kinase enzyme assay. An in vitro enzyme assay that detects ADP turnover that is directly proportional to AMPK activity. This uses naive AMPK that is activated during the assay with MK-8722. In kind it is functional. The following applies: 30 µM.

For assay [4], the target named is Sialic acid-binding Ig-like lectin 9 (Homo sapiens) (UniProt Q9Y336). In words: Hs-Siglec9 ALPHAscreen SOP 20170721. The following applies: 10 µM.
Chain of Sialic acid-binding Ig-like lectin 9 (Homo sapiens) (Q9Y336 whole entry): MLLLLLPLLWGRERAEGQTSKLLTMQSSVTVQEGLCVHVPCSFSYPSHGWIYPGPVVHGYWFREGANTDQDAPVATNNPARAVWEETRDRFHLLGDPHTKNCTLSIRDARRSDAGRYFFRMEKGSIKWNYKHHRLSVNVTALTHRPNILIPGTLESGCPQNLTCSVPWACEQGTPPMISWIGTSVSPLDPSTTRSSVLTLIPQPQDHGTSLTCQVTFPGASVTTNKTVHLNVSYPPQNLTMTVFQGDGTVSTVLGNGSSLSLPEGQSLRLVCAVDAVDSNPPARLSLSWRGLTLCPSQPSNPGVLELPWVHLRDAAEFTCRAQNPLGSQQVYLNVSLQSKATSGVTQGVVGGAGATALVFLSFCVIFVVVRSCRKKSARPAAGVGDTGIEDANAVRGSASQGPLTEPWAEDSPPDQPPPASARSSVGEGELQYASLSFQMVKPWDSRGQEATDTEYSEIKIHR
The next assay concerns Trypanosoma cruzi. As to the kind of experiment: Trypanosoma cruzi phosphomannomutase and mannose-1-phosphate guanylyltransferase assay. In kind it is functional. As to conditions: 10 µM.
The target of assay [5] is T2, Arginase-2, mitochondrial (Homo sapiens) (UniProt P78540).
T2 sequence (whole entry): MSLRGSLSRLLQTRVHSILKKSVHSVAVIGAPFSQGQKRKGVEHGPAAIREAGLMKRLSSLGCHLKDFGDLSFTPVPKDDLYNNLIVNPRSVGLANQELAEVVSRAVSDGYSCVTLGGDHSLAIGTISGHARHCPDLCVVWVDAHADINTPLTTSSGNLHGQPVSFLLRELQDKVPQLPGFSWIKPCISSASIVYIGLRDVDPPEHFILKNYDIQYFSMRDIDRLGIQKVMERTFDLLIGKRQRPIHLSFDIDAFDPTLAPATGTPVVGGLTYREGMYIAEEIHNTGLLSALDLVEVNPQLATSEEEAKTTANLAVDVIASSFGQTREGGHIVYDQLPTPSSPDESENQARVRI
In words: in vitro enzyme assay to detect the production of urea directly proportional to the activity of Arginase II. Also: in the data most compounds retested in dose-response had high values. It is filed as functional. The following applies: 33.3 µM.

The target in assay [6] is T3, Proteasome subunit beta (Trypanosoma cruzi) (UniProt O96673).
T3 sequence (whole entry): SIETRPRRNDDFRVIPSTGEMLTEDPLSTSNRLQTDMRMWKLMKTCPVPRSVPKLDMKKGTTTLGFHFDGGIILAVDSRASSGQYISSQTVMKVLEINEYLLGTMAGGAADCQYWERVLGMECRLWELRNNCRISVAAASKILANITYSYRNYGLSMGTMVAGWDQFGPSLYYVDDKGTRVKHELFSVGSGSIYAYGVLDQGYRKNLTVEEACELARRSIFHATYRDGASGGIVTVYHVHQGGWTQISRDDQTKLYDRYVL
In words: Trypanosoma cruzi proteasome chymotrypsin-like activity (TcProtChymo) assay. Also: in the data most compounds retested in dose-response had high values. It is filed as functional. As to conditions: 9.37 µM.

A further assay is filed under the species Homo sapiens. As to the kind of experiment: To identify inhibition of the IFN signalling (Jak-Stat) pathway via expression of an eGFP reporter gene under the control of an IFN-stimulated response element (ISRE) containing MxA promoter. It is filed as functional. As to conditions: 30 µM. A general note: In a reporter assay the amount or activity of a reporter protein is the signal.

For assay [7], the target named is T4, Tyrosyl-tRNA synthetase, putative (Trypanosoma cruzi (strain CL Brener)) (UniProt Q4DSP6).
T4 sequence (whole entry): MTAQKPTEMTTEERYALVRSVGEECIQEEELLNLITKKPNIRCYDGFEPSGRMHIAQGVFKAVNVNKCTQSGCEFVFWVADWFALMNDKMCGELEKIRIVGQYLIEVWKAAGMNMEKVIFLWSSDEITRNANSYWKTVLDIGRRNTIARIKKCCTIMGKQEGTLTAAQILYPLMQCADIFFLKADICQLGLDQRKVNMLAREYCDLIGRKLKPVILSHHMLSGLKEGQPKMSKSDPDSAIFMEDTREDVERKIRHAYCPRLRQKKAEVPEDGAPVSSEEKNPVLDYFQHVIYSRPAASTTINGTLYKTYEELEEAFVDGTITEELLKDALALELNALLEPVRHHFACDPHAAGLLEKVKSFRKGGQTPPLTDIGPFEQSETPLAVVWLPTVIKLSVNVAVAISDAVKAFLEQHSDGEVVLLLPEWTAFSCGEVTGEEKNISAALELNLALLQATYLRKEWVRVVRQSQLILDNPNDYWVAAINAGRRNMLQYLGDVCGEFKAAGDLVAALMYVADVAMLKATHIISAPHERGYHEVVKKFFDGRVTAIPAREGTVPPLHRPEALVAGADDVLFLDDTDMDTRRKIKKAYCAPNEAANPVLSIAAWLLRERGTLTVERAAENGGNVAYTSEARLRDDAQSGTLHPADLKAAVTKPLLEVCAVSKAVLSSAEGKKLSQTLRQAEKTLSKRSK
As to the kind of experiment: Trypanosoma cruzi tyrosyl tRNA synthetase (TcYRS) _High Tyrosine SOP. Also: in the data most compounds retested in dose-response had high values. In kind it is functional. The following applies: 30 µM.

Assay [8] deals with T4, Tyrosyl-tRNA synthetase, putative (Trypanosoma cruzi (strain CL Brener)). As to the kind of experiment: Trypanosoma cruzi tyrosyl tRNA synthetase (TcYRS) SOP. In kind it is functional. As to conditions: 30 µM.
Assay [9] has as its target Chromo domain-containing protein 1 (Saccharomyces cerevisiae (strain ATCC 204508 / S288c) (Baker's yeast)) (UniProt P32657). As to the kind of experiment: ScCHD-1 Enzyme Inhibition Assay. Also: in the data most compounds retested in dose-response had high values. It is filed as functional. The following applies: 30 µM.

Chain of Chromo domain-containing protein 1 (Saccharomyces cerevisiae (strain ATCC 204508 / S288c) (Baker's yeast)) (P32657 whole entry, the tested form may be a part): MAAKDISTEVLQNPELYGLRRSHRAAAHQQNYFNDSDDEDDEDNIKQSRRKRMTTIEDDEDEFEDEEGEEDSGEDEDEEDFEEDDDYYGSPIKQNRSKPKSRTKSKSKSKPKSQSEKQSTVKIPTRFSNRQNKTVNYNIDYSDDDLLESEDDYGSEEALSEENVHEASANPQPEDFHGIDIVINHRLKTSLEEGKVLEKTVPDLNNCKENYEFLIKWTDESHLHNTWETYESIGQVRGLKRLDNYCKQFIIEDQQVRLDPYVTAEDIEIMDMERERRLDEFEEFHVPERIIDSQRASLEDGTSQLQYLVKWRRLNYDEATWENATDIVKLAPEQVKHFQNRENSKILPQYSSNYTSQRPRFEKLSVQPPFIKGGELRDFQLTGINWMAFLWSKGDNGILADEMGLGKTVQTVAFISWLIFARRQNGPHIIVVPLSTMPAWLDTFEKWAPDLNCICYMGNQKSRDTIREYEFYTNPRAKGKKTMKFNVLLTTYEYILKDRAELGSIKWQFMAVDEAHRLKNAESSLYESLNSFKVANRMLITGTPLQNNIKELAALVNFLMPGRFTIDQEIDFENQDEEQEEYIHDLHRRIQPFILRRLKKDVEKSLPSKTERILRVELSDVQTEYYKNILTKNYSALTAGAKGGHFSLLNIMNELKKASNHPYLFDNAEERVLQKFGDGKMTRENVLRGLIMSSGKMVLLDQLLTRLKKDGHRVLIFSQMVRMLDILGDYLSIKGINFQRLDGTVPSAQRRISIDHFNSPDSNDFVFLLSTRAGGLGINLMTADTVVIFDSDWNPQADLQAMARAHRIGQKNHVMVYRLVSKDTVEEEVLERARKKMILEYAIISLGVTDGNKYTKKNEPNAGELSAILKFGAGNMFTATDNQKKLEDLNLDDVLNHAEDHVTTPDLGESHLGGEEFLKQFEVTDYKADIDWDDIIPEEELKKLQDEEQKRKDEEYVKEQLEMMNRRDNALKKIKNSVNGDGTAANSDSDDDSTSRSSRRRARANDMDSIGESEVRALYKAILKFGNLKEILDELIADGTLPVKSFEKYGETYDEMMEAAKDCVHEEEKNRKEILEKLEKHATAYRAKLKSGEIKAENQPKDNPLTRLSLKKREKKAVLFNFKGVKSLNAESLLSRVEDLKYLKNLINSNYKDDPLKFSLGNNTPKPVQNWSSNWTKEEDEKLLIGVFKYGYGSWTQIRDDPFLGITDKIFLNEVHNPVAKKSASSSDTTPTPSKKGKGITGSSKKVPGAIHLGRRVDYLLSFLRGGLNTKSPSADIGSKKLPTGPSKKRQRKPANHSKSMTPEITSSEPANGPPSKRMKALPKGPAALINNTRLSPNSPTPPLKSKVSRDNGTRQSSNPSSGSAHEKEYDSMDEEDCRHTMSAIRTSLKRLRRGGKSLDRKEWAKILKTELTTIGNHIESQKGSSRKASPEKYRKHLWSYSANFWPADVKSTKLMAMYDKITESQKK

Consider `CNc1nc2c(s1)C(c1c(F)cccc1Cl)CC(=O)N2` (centres undefined), for which the Percent Effect was -1.81% in assay [1]; 13.2% in assay [2]; -308% in assay [3]; 1.93% in [4]; 4.58% with Trypanosoma cruzi; -4.73% in assay [5]. The Percent Effect in assay [6] was 6.81%; in the assay filed under Homo sapiens, -0.412%; in [7], 2.13%; in assay [8] it was 2.6%; in [9], 22.5%.
Turning to `Cn1cnnc1C1CCCN(C(=O)NCc2cc[nH]n2)C1` (centres undefined), the Percent Effect in assay [1] is -1.36%; in assay [2], 18.4%; in assay [3], -12.9%; in assay [4], -7.02%; in the assay with Trypanosoma cruzi, 4.01%; in assay [5] it was -2.16%. The Percent Effect in assay [6] is 9.05%; in the assay listed under Homo sapiens, 4.39%; in [7], 6.4%; in assay [8] it was 18.5%; in [9], -8.86%.
With `Cc1nc(N2CCN(C(=O)c3ccc(O)cc3)CC2)c2cnn(C)c2n1`, the Percent Effect in assay [1] was -0.631%; in [2], 0%; in [3] it was -5.77%; in [4], 5.23%; in the assay on Trypanosoma cruzi, -2.74%; in [5], 1.6%. In addition, the Percent Effect was -2.88% in assay [6]; 15.3% in the assay listed under Homo sapiens; -2.46% in assay [7]; -6.17% in assay [8]; 0.501% in [9].
Turning to `CCC(NC(=O)C1CCN(S(C)(=O)=O)CC1)c1ccc(OC)c(OC)c1` (centres undefined), the Percent Effect in assay [1] is -2.12%; in [2] it was -2.6%; in assay [3], 3.25%; in [4] it was -1.28%; with Trypanosoma cruzi, -1.48%; in assay [5] it was -5.52%. The Percent Effect is 11.2% in [6]; -4.52% in the assay filed under Homo sapiens; 3.23% in [7]; 1.24% in assay [8]; 3.51% in assay [9].
In the case of `Cc1ccccc1CSCCn1nc2ccccn2c1=O`, the Percent Effect in assay [1] was -1.42%; in [2], 15.6%; in [3], 7.92%; in assay [4] it was -4.64%; in the assay with Trypanosoma cruzi, -2.06%; in assay [5] it was 4%. The Percent Effect in [6] was 10.9%; in the assay listed under Homo sapiens it was 18.9%; in assay [7] it was 4.76%; in assay [8], 18.8%; in assay [9] it was -32.9%.
For `Cc1cc(C)n(CC2CN(CCOc3cccc(C#N)c3)CCO2)n1` (centres undefined), the Percent Effect in [1] was -6.03%; in assay [2] it was 13.2%; in [3], -3.15%; in [4] it was -7.82%; with Trypanosoma cruzi, -1.21%; in assay [5], -0.719%. Besides, the Percent Effect was 1.44% in assay [6]; 6.94% in the assay filed under Homo sapiens; 7.39% in [7]; -6.17% in [8]; -0.144% in [9].
As to `Cc1cc(CC(=O)N2CCCC2c2nc(C(C)C)no2)on1` (centres undefined), the Percent Effect in [1] was -3.03%; in assay [2] it was 20.8%; in assay [3], -13.1%; in assay [4] it was 26.8%; in the assay with Trypanosoma cruzi, 8.84%; in assay [5], 3.97%. Besides, the Percent Effect is 18.8% in assay [6]; 5.27% in the assay listed under Homo sapiens; 6.32% in assay [7]; 15.4% in [8]; -9.95% in assay [9].
Regarding `Cc1ccc(CNC(=O)N2CCCCC2CCNS(C)(=O)=O)cc1` (centres undefined), the Percent Effect in assay [1] was -1.58%; in assay [2] it was 2.7%; in [3] it was 2.59%; in [4] it was -1.08%; with Trypanosoma cruzi, -1.74%; in assay [5], -15.2%. Moreover, the Percent Effect is 12.6% in assay [6]; 23.6% in the assay listed under Homo sapiens; 2.65% in [7]; 2.44% in assay [8]; -4.89% in [9].
For `Cc1ccc(C(C)NC(=O)Cc2c(C)nc3c(c2C)c(=O)[nH]n3C)o1` (centres undefined), the Percent Effect in assay [1] is -4.2%; in [2], 7.79%; in [3] it was 1.79%; in [4], 9.22%; in the assay on Trypanosoma cruzi, 1.08%; in [5] it was -11%. For the same compound, the Percent Effect in assay [6] turned out to be 10.7%; in the assay listed under Homo sapiens, 1.96%; in [7] it was 1.07%; in assay [8], 6.17%; in assay [9], 1.13%.
